The list is not random: actives were taken first. Their share in the collection is about 4.6%.
hgDAF12 agonist: activates the H. glycines DAF-12 receptor ligand-binding domain. HEK293 GAL4-hgDAF12 UAS-luciferase reporter, agonist luminescence; normalized to butyrate control. activation, % at 6.8 µM. hit rate 1.8% among 370,000;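 active means activation above a cutoff set at the mean of all screened compounds plus 3 SD, cut at about 10% in these data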
hcDAF-12 act: activators of H. contortus DAF-12 nuclear receptor. HEK293 hcDAF-12 lit1-tk-luc reporter, luminescence; 0% DMSO, 100% Δ7-dafachronic acid. activation, % at 6.8 µM. hit rate 1.4% among 370,000. AID 652067;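 active means activation above the mean of all tested compounds plus 3 SD, cut at about 5.5% in these data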
DAX1 inh-1: inhibits human nuclear receptor DAX1. P51843. inhibition, % at 6.75 µM. AID 504766. HEK293 Gal4-DAX1 luciferase reporter, luminescence. hit rate 0.99% among 340,000;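 active means inhibition above the mean over all tested compounds plus 3 SD, cut at about 4.2% in these data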;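 further: inhibition shows as a rise in luminescence from relieved DAX1 repression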
ssDAF12 agonist: activates DAF-12 receptor from parasite S. stercoralis; HEK293 ssDAF-12/GRIP1 lit1-tk-luc reporter, luminescence; % of 3 µM dafachronic acid response; activation, % at 6.8 µM; hit rate 1% among 370,000;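 active means activation above the mean over all tested compounds plus 3 SD, cut at about 0.9% in these data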
DAX1 inh-2: inhibitors of DAX1 repression of SF-1 activated StAR promoter; HEK293T StAR-luciferase reporter, SF-1/DAX-1 repression relief; inhibition, % at 6.8 µM; AID 652010; hit rate 1.1% among 370,000;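 active means inhibition above the mean over all tested compounds plus 3 SD, cut at about 3.6% in these data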;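 further: higher inhibition means more luminescence from relief of DAX-1 repression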
Wee1 degr inh: human Wee1 degradation inhibition, primary screen | AID 1321 | reporter increase, % at 5 µM | HeLa Luc-Wee1K328M stability, luciferase luminescence; 100% = proteasome inhibitor MG132 effect | hit rate 1.2% among 220,000 | P30291;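 active means activation above the mean of all tested compounds plus 3 SD, set per screening run, cut at about 8.8% in these data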;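 further: cells exposed to compound for 20 h before luminescence read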
Target sequence (P30291 whole entry K328M): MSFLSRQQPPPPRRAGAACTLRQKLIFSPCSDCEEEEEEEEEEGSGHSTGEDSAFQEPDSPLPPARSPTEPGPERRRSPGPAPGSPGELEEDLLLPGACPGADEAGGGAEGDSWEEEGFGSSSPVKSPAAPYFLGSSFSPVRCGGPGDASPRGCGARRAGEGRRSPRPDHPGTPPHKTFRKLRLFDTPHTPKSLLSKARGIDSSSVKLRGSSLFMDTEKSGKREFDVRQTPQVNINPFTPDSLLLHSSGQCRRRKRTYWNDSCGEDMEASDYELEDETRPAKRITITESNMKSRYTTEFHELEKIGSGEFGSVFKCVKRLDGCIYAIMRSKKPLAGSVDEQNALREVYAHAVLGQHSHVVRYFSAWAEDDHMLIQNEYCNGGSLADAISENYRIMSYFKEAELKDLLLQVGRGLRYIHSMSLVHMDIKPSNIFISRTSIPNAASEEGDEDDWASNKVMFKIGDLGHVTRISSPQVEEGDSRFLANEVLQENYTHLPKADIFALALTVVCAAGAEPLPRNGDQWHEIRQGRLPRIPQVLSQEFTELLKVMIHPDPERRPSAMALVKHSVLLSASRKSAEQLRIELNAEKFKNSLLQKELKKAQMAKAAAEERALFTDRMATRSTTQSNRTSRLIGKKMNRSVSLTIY
DAX1 inh confirm: NR0B1 (human) inhibition, confirmation | shares compounds with DAX1 inh-2 | HEK293T StAR-promoter luciferase reporter, SF-1/DAX-1 repression | inhibition, % at 6.8 µM | AID 652134 | hit rate 87% among 2,400;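 active means inhibition above the average of every tested compound plus 3 SD, cut at about 3.8% in these data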;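 further: active compounds raise luminescence by relieving repression of the StAR reporter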
SF1 AF2mut Luc: nonselective inhibitor or artifact in SF-1 mutant DAX1 counter-screen. shares compounds with DAX1 inh-2. HEK293 StAR-luciferase, SF-1 AF2 mutant, luminescence. inhibition, % at 6.8 µM. hit rate 78% among 2,400. AID 652136;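 active means inhibition above the mean of all tested compounds plus 3 SD, cut at about 3% in these data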
LXRb hcDAF ctr: LXR-beta agonism as hcDAF-12 counter-screen | shares compounds with hcDAF-12 act | HEK293 Gal4-LXR tk-luc reporter, luminescence, 24 h; normalized: DMSO 0%, positive control 100% | activation, % at 6.8 µM | 3,400 tested, under 10 active;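 active means mean percent activation of the reporter above a cutoff set as the average over tested compounds plus their standard deviation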
hcDAF12 ag: hcDAF-12 agonism, confirmation assay | AID 743032 | HEK293 hcDAF-12 lit1-tk-luc reporter, luminescence; % of Δ7-dafachronic acid response | hit rate 61% among 3,400 | shares compounds with hcDAF-12 act | activation, % at 6.8 µM;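 active means mean activation across triplicate tests above the threshold derived from the earlier primary screen, cut at about 5.5% in these data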
Large screens that a line does not name were inactive (follow-up assays come after a bar, where shown).

CCN(CC)S(=O)(=O)c1ccc(-c2cn3ccccc3n2)cc1	none (no result: Wee1 degr inh)
CCc1ccc(NC(=O)C(C)Sc2ccc(S(=O)(=O)N3CCN(C)CC3)cn2)cc1 (configuration not stated)	none (no result: Wee1 degr inh)
CC(=O)Nc1ccc(NC(=O)C(C)OC(=O)CNC(=O)c2cccs2)cc1 (configuration not stated)	none (no result: Wee1 degr inh)
COC(=O)C[C@H]1c2cc(C(F)(F)F)ccc2S(=O)(=O)N1C1CCCC1	none (no result: Wee1 degr inh)
CC(CSC(=O)c1ccccc1)C(=O)N1c2ccccc2CC1C(=O)O (configuration not stated)	hcDAF-12 act 7.5 (no result: DAX1 inh-1, Wee1 degr inh) | LXRb hcDAF ctr inactive | hcDAF12 ag inactive
Cc1cccc(NS(=O)(=O)c2ccc(C(=O)NCC3(N4CCCCC4)CCCCC3)cc2)c1C	DAX1 inh-2 7.3 (no result: Wee1 degr inh) | DAX1 inh confirm 9.7 | SF1 AF2mut Luc 6.6
CCCCCCNC(=O)O[C@H]1Cn2c(=O)ccc(=O)n2[C@@H]2CN(S(=O)(=O)c3ccc(C)cc3)C[C@]12O	none (no result: Wee1 degr inh)
CN(CC(=O)Nc1ccccc1Cl)C(=O)COC(=O)CCN1C(=O)C2CC=CCC2C1=O (configuration not stated)	none (no result: Wee1 degr inh)
Nc1c(C(=O)Nc2ccc3c(c2)OCCO3)nnn1Cc1ccc(Cl)cc1	hgDAF12 agonist 12, DAX1 inh-2 8.7 (no result: Wee1 degr inh) | DAX1 inh confirm 7.7 | SF1 AF2mut Luc 5.2
N#Cc1ccc(/C=C(\C(=O)C(=O)O)c2ccc3ccccc3n2)cc1	hgDAF12 agonist 15, hcDAF-12 act 10, DAX1 inh-1 6.0, ssDAF12 agonist 1.2, DAX1 inh-2 6.8 | DAX1 inh confirm 8.2 | SF1 AF2mut Luc 4.4 | LXRb hcDAF ctr inactive | hcDAF12 ag 8.9
Cc1ccc(C)c(NC(=O)CSc2nnc(-c3ccccc3)o2)c1	none
O=C1/C(=C/c2cccs2)CCC/C1=C\c1cccs1	hgDAF12 agonist 12, hcDAF-12 act 6.2, DAX1 inh-2 6.8 (no result: Wee1 degr inh) | DAX1 inh confirm 13 | SF1 AF2mut Luc 11
COC(=O)c1ccc2c(c1)C(=O)/C(=C/c1ccc(O)cc1)O2	none
COc1ccc(C(CNC(=O)c2ccc(Cl)c(NC(=O)c3cccs3)c2)N2CCCC2)cc1 (configuration not stated)	DAX1 inh-2 4.8 (no result: Wee1 degr inh) | DAX1 inh confirm 3.9 | SF1 AF2mut Luc inactive
Cc1ccc(C)c(N2CCN(C(=O)CCc3nc(-c4cccc(Cl)c4)no3)CC2)c1	DAX1 inh-2 5.1 (no result: Wee1 degr inh) | DAX1 inh confirm 5.8 | SF1 AF2mut Luc 3.6
CN(C)CCCN(C(=O)COc1ccc(Cl)cc1)c1nc2c(F)cccc2s1	none
O=C1/C(=C/Nc2cccc([N+](=O)[O-])c2)CCc2ccccc21	hgDAF12 agonist 16, hcDAF-12 act 8.1 | LXRb hcDAF ctr inactive | hcDAF12 ag 5.8
O=C(CNC(=O)c1cccs1)Nc1ncccc1O	DAX1 inh-2 4.5 (no result: Wee1 degr inh) | DAX1 inh confirm inactive | SF1 AF2mut Luc inactive
COC(=O)Cc1nnn2c1[C@H](C)[C@H](c1cccc(OC)c1OC)OCC2	none (no result: DAX1 inh-1, Wee1 degr inh)
COc1ccc(OC)c(NC(=O)C2(C)CCN2Cc2ccccc2Cl)c1 (configuration not stated)	none (no result: DAX1 inh-1, Wee1 degr inh)
Cc1nc2ccc(NC(=O)c3ccc(Br)o3)cc2s1	DAX1 inh-2 6.2 | DAX1 inh confirm 14 | SF1 AF2mut Luc 7.6
Cn1c(=N)n(CC(=O)c2ccc(Br)s2)c2ccccc21	hgDAF12 agonist 12, hcDAF-12 act 14, ssDAF12 agonist 2.8 | LXRb hcDAF ctr inactive | hcDAF12 ag 16
COc1ccc(-c2cc(CNc3nc(NCc4ccccc4OC)nc4ccsc34)on2)cc1	none (no result: DAX1 inh-1, Wee1 degr inh)
Brc1ccc(/C=N/Nc2ccc3ccccc3n2)cc1	none
CCc1cccc2c(C(=O)CN3C(=O)NC4(CCCCCC4)C3=O)c[nH]c12	DAX1 inh-2 13 (no result: Wee1 degr inh) | DAX1 inh confirm 10 | SF1 AF2mut Luc inactive

Compound activity as filed in PubChem BioAssay.
